Assay outcomes from PubChem BioAssay.
This is a sample that favours compounds with a hit; in the whole collection about 3.9% have one here.
HIF act = HIF pathway transcriptional activation. U2OS HRE-luciferase reporter, luminescence; normalized: DMSO 0%, desferrioxamine 100%. activation, % at 7.5 µM (by protocol). 300,000 tested, 0.32% active;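 active means mean activation of at least 10% of the iron chelator positive control signal, with at least half of replicates also reaching 10%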
PLCg1 inh = inhibitors of human phospholipase C gamma1; purified PLC-gamma1, fluorogenic substrate, fluorescence; AID 720700; inhibition, % at 12.2 µM; 370,000 tested, 0.84% active; P19174; in the data active means inhibition above about 9.5%
PLC-beta3 inh = PLC-beta3 (human) inhibition, primary screen; Purified PLC-beta3, fluorogenic substrate, fluorescence; inhibition, % at 12.2 µM; 370,000 tested, 0.18% active; in the data active means inhibition above about 11%;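 further: 0% = median of compound wells on plate and 100% = full blocker control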
sPLA2-III inh = Blocks human group III sPLA2 activity | inhibition, % at 12.2 µM | 370,000 tested, 0.56% active | AID 743126 | Q9NZ20 | QFRET BODIPY PC-A2 liposome hydrolysis, fluorescence;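 active means inhibition above mean plus 3 SD of compounds lying within the high and low control bounds, cut at about 19% in these data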;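 further: 0% = median of test compound wells and 100% = no enzyme DMSO wells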
Yeast superoxide = lowers age-related superoxide in aged yeast cells; S. cerevisiae aged cells, superoxide DHE fluorescence; hits give low values; superoxide response (% of plate mean), % at 10 µM; 330,000 tested, 0.18% active;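 active means superoxide response under a set limit, about three screen SD below normal, cut at about 65% in these data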;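 further: yeast aged for seven days with compound at 30 °C before DHE staining; 100% = average MFI of all compound-treated wells on the plate with controls excluded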
AHR activator = human AHR activation; P35869; AHR-responsive luciferase reporter cells, luminescence; activation, % at 5 µM; 320,000 tested, 2.5% active; AID 2796; in the data active means activation above about 47%;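 further: 0% = vehicle wells and 100% = reference agonist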
sPLA2 confirm = human GIII-sPLA2 inhibition, confirmation; shares compounds with sPLA2-III inh; recombinant hGIII-sPLA2, BODIPY PC-A2 QFRET fluorescence; inhibition, % at 12.2 µM; 2,000 tested, 34% active;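 active means mean inhibition across triplicates above the hit cutoff set in the earlier primary screen, cut at about 19% in these data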;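 further: 0% = enzyme with DMSO and 100% = DMSO wells lacking enzyme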
535nm interf = 535nm fluorescence interference, HGIII-sPLA2 counter-screen; shares compounds with sPLA2-III inh; 2,000 tested, 8.5% active; BODIPY FL product fluorescence interference, QFRET; AID 743282; inhibition, % at 12.2 µM;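 active means average inhibition above the solvent-only control mean plus 3 SD, cut at about 6% in these data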;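 further: 0% = DMSO with substrate plus product and 100% = DMSO with substrate alone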
535nm interf DR = 535nm optical interference dose response, HGIII-sPLA2 counter-screen; shares compounds with sPLA2-III inh; BODIPY FL product fluorescence interference, cell-free; AID 743455; 240 tested, under 10 active; IC50, µM;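 active means IC50 at or below 10 µM; inactive means IC50 above 10 µM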
* hit, by the source's call; i = inactive; x = no result shown.

SMILES	HIF act	PLCg1 inh	PLC-beta3 inh	sPLA2-III inh	Yeast superoxide	AHR activator	sPLA2 confirm	535nm interf	others
COC(=O)C1=C(C)N(C)C(=NCc2ccccc2)NC1c1ccc(F)cc1 (stereo not given)	x	0	0	5	x	x	x	x
Cc1cc(C(=O)NNC(=S)Nc2cccc(C(F)(F)F)c2)nn1C	1	3	-7	47*	92	2	42*	2	535nm interf DR=>122
CCc1nnc(NC(=O)c2ccc(S(=O)(=O)N3CCc4ccccc4C3)cc2)s1	0	-1	-1	1	109	2	x	x
COc1ccc(CCNC(=O)c2cnn3c(C(F)F)cc(C)nc23)cc1OC	0	0	-7	20*	97	10	6	-11
CCOC(=O)CNC(=O)CSc1nnc(-c2ccccc2)n1CC	x	-1	0	-1	x	x	x	x
Cc1ccc(-c2sc(C(=O)NN)c(C)c2C#N)cc1	-1	-5	-14	24*	107	17	13	-2
O=C(Cc1ccccc1)NNC(=S)NC(=O)c1cccs1	0	4	-6	21*	94	7	35*	-5	535nm interf DR=>122
CCOCCCNC(=S)Nc1ccc(Br)cc1Cl	-6	1	-6	20*	95	-1	5	-6
Cc1ccccc1C(=O)NC1CCN(Cc2nnnn2C(C)(C)C)CC1	0	2	1	8	98	-1	x	x
CC1=C(C(=O)N(C)C)CC(CC(=O)NCc2cccc3ccccc23)C(=O)N1CCCN1CCCC1=O (stereo not given)	x	1	2	21*	x	x	-3	-7
CN(C)c1ccc(-c2csc(C(O)c3cccc(Cl)c3)n2)cc1 (stereo not given)	x	-6	-5	6	x	x	x	x
Cc1ccc(C(=O)N2CCN(c3ccccn3)CC2)cc1[N+](=O)[O-]	-1	2	-2	0	90	1	x	x
O=C(O)c1ccc(N2C(=O)CC(N3CCN(c4cccc(C(F)(F)F)c4)CC3)C2=O)cc1 (stereo not given)	0	-4	-9	21*	102	5	2	-2
Cc1cc([N+](=O)[O-])ccc1NC(=O)c1cncc(Br)c1	1	1	3	2	100	1	x	x
Cc1cc(=O)oc2cc(OCC(=O)c3ccccc3)ccc12	0	-4	-15	0	100	-4	x	x
CCc1ccc(OCCNc2cc(N3CCNC(C)C3)ccc2[N+](=O)[O-])cc1 (stereo not given)	x	7	-5	26*	101	3	18	-28
CC1=C(C(=O)Nc2ccccc2C)C(c2ccc(C)o2)NC(=S)N1 (stereo not given)	0	-4	-4	20*	98	-1	22*	-4
COc1ccc(CCN(C)C2CCCN(S(=O)(=O)c3ccccc3)C2)cc1OC (stereo not given)	-24	3	-3	-1	100	x	x	x
CCN(CC)S(=O)(=O)c1cccc(C(=O)N/N=C/c2cccc(O)c2O)c1	7	-16	-31	23*	84	1	12	4
O=C(CN1CCc2cc3c(cc2C1)OCCCO3)Nc1c(F)cccc1F	-1	-4	-10	4	87	1	x	x
CC(=O)N1N=C(c2ccc(C(C)(C)C)cc2)OC1(C)C	0	-4	1	20*	89	1	3	-17
Nc1ccc(O)c2c(=O)cc(-c3ccccc3Cl)oc12	4	5	4	27*	96	20	42*	-2
Cc1cc(/C=N/NC(=O)c2cccs2)c(C)n1-c1ccccc1	-1	-44	-60	7	93	2	x	x
CCN=c1scc(C)n1/N=C/c1ccc(O)c(O)c1O	-1	-8	-19	22*	90	-2	24*	-11
Clc1cccc(-c2csc(Nc3cccnc3)n2)c1	2	-2	-6	6	91	41	x	x
SMILES	HIF act	PLCg1 inh	PLC-beta3 inh	sPLA2-III inh	Yeast superoxide	AHR activator	sPLA2 confirm	535nm interf	others
O=C(O)CCC(=O)NNC(=O)CCC1CCCCC1	0	-1	3	-1	80	0	x	x
O=C1c2ccccc2C(=O)c2c(Nc3ccc(CCO)cc3)ccc(O)c21	-15	3	2	21*	116	69*	48*	3	535nm interf DR=>122
OC[C@@H](O)[C@H](O)C(/C=N/Nc1ccccc1)=N\Nc1ccccc1	0	-27	-35	20*	75	6	23*	3
COc1ccccc1NC(=O)OC1CC2CC1[C@H]1CCCCN1[C@H]2Cc1ccccc1 (stereo not given in full)	x	6	5	5	x	x	x	x
CCC(=O)NC(=S)Nc1ccc(-c2nc3ccc(C)cc3s2)cc1	1	5	-9	19*	105	4	0	-8
COCCNC(=S)N/N=C(\C)c1ccccc1O	1	-2	-13	43*	81	2	22*	2
CC1=C(C(=O)Nc2cccc(C(=O)NC(C)C)c2)SCCO1	-16	-1	-3	-2	123	4	x	x
COc1ccc(NC(=S)c2ccccc2)cc1	0	2	2	4	82	3	x	x
COc1cc(Sc2ccc(C)cc2)c(OC)cc1N	0	-6	-9	22*	91	3	38*	9.1*
O=C(N/N=C/c1ccc([N+](=O)[O-])o1)c1cc(-c2ccncc2)nc2ccccc12	3	-4	-8	-3	147	14	x	x
CC(c1ccccc1)n1cc(C(=O)NCCCN2CCCC2)nn1 (stereo not given)	x	1	-1	1	x	x	x	x
CCOCCCn1c(SCC(=O)Nc2ccc3[nH]c(=O)[nH]c3c2)nc2ccccc2c1=O	1	-1	-9	14	93	0	x	x
CCCN1C[C@@H](C)[C@@H](OC)CN(C)C(=O)c2ccc(NC(=O)c3cccc(F)c3)cc2OC[C@H]1C	x	1	0	20*	x	x	4	-11
Brc1ccc(OCCCOc2cccc3cccnc23)cc1	0	-8	-20	-9	98	4	x	x
COc1nnc(-c2ccc(C)c(S(N)(=O)=O)c2)c2ccccc12	0	1	-1	-5	100	18	x	x
N=C(N)SCc1ccccc1Cl	1	2	2	34*	93	0	11	-6
COc1ccc(-c2ccc(SCC(=O)NCc3ccco3)nn2)cc1OC	0	-6	-13	0	104	9	x	x
O=C(Nc1ccc([N+](=O)[O-])cc1)c1cn(-c2ccccc2)nc1-c1cc2ccccc2o1	-1	2	-2	20*	102	5	-3	-8
CC1CN(C(=O)C2CC2)C(C)CN1C(=O)C1CC1 (stereo not given)	-1	3	3	25*	91	0	-7	-1
CS(=O)(=O)Oc1ccc(/C=N/NC(=O)c2ccncc2)cc1	0	1	3	19*	92	3	5	-3
